Assay results reported in PubChem BioAssay (NCATS).
“And” between values parts separate entries of the source, which are not always exact repeats. Equal entries are not always repeated. Records with an inconclusive call do not appear. The source made the active and inactive calls. Calls come from the whole dose curve; as a rule, active = well fitted curve in the direction sought with a large enough effect; inconclusive = small, poorly fitted or top-dose-only effect, or another doubt; inactive = no such curve, though single readings can be large; an effect the other way counts as inactive or inconclusive.

Experiments:
[1] = tested on: HaCat; assay: Cytotoxic Profiling of Annotated Libraries Using Quantitative High-Throughput Screening (AID 1296008); conditions: Five cell lines viability, CellTiter-Glo ATP luminescence, 48-72 h; max response: stronger effect = lower value; note: nearly all actives have a fitted effect of over 60% in size; note: potency is the fitted concentration of half-maximal effect
How it was run: (§1)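 Cytotoxicity was measured as CellTiter-Glo ATP luminescence, read after 10 min at room temperature. Compound treatment of the cells lasted 48 or 72 hr at 37 degrees Celsius in a qHTS format.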

[2] = tested on: KB-3-1; assay: as above; conditions: Five cell lines viability, CellTiter-Glo ATP luminescence, 48-72 h; max response: stronger effect = lower value
How it was run: as §1

[3] = tested on: NIH3T3; assay: as above; conditions: Five cell lines viability, CellTiter-Glo ATP luminescence, 48-72 h; max response: stronger effect = lower value
How it was run: as §1

[4] = tested on: MCC-13; assay: qHTS assay to identify novel small-molecules to repurpose for Merkel cell carcinoma treatment (AID 1296009); conditions: MCC and control cell lines, CellTiter-Glo viability, 72 h; series mostly up to 46 µM; note: nearly all actives have a fitted effect of over 60% in size; note: potency is the fitted concentration of half-maximal effect
How it was run: (§2)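 Cell viability, measured as CellTiter-Glo luminescence, was normalized between DMSO and no-cell wells. The cells had been exposed to 8- or 11-point compound dilutions for 72 hr at 37 degree celsius.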

[5] = tested on: MCC-26; assay: as above; conditions: MCC and control cell lines, CellTiter-Glo viability, 72 h; series mostly up to 46 µM
How it was run: as §2

[6] = tested on: MKL-1; assay: as above; conditions: MCC and control cell lines, CellTiter-Glo viability, 72 h; series mostly up to 46 µM
How it was run: as §2

[7] = tested on: MKL-2; assay: as above; conditions: MCC and control cell lines, CellTiter-Glo viability, 72 h; series mostly up to 46 µM
How it was run: as §2

[8] = tested on: WaGa; assay: as above; conditions: MCC and control cell lines, CellTiter-Glo viability, 72 h; series mostly up to 46 µM
How it was run: as §2

[9] = tested on: C33A; assay: Primary qHTS to identify gynecologic anti-cancer compounds using libraries of approved drugs and bioactive compounds (AID 1345084); conditions: Gynecologic cancer cell panel viability, ATPlite luminescence, 48 h; series mostly up to 57.5 µM; note: nearly all actives have a fitted effect of over 55% in size
How it was run: (§3)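 Five-point cytotoxicity, 48 h drug exposure at 37 C, 5% CO2, on cells seeded 16 h beforehand. ATP content read by ATPlite luminescence.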

[10] = tested on: CASKI; assay: as above; conditions: Gynecologic cancer cell panel viability, ATPlite luminescence, 48 h; series mostly up to 57.5 µM
How it was run: as §3

[11] = tested on: Es-2; assay: as above; conditions: Gynecologic cancer cell panel viability, ATPlite luminescence, 48 h; series mostly up to 57.5 µM
How it was run: as §3

[12] = tested on: HeLa; assay: as above; conditions: Gynecologic cancer cell panel viability, ATPlite luminescence, 48 h; series mostly up to 57.5 µM
How it was run: as §3

[13] = tested on: Hek293T; assay: as above; conditions: Gynecologic cancer cell panel viability, ATPlite luminescence, 48 h, control line for the selectivity index; series mostly up to 57.5 µM
How it was run: as §3

[14] = tested on: JEG-3; assay: as above; conditions: Gynecologic cancer cell panel viability, ATPlite luminescence, 48 h; series mostly up to 57.5 µM
How it was run: as §3

[15] = tested on: HACAT; assay: qHTS assay to identify novel small-molecules to repurpose for Merkel cell carcinoma treatment (AID 1296009); conditions: MCC and control cell lines, CellTiter-Glo viability, 72 h; at 44.8 µM (top of the series) unless noted; note: nearly all actives have a fitted effect of over 60% in size; note: potency is the fitted concentration of half-maximal effect
How it was run: as §2

[16] = tested on: NIH3T3; assay: as above; conditions: MCC and control cell lines, CellTiter-Glo viability, 72 h; at 44.8 µM (top of the series) unless noted
How it was run: as §2

[17] = tested on: UISO; assay: as above; conditions: MCC and control cell lines, CellTiter-Glo viability, 72 h; series mostly up to 46 µM
How it was run: as §2
% is set by controls: 0 for no effect and ±100 for the full control effect.

COc1ccc(C2CC(c3ccccc3)=NN2c2ccc(S(N)(=O)=O)cc2)cc1 (centres undefined)
inactive: max response [1] 3.54% and 1.7% | max response [2] -15.8% | max response [3] -14.6% and -17.5% | Potency [4] | Potency [5] | Potency [6] | Potency [7] | Potency [8] | Potency [9] | Potency [10] | Potency [11] | Potency [12] | Potency [13] | Potency [14]

O=C(O)C=Cc1ccc(O)c(O)c1
inactive: max response [1] -23.4% | max response [2] 6.69% | max response [3] -24.2%

CN(C)CCC=C1c2ccccc2COc2ccc(CC(=O)O)cc21
inactive: outcome [1] | outcome [2] | outcome [15] | Potency [4] | Potency [5] | Potency [6] | Potency [7] | outcome [16] | Potency [17] | Potency [8]

O=C(N[C@@H](c1ccccc1)[C@@H]1CCCCN1)c1cccc(C(F)(F)F)c1Cl
inactive: max response [1] 4.43% | max response [2] -7.93% | max response [3] -0.909% | Potency [4] | Potency [5] | Potency [6] | Potency [7] | Potency [17] | Potency [8]

CC[C@H]1OC(=O)[C@H](C)[C@@H](O[C@H]2C[C@@](C)(OC)[C@@H](O)[C@H](C)O2)[C@H](C)[C@@H](O[C@@H]2O[C@H](C)C[C@H](N(C)C)[C@@H]2O)[C@](C)(O)C[C@@H](C)CN(C)[C@H](C)[C@@H](O)[C@]1(C)O
inactive: outcome [1] | outcome [2] | outcome [3] | outcome [15] | Potency [4] | Potency [6] | outcome [16] | Potency [17] | Potency [8]

Cn1cc(C=C2C(=O)Nc3cccnc32)c2ccccc21
inactive: max response [1] -0.233% | max response [2] 5.23% | max response [3] -5.8% | Potency [4] | Potency [5] | Potency [6] | Potency [7] | Potency [17] | Potency [8]

CC[C@H]1OC(=O)[C@H](C)C(=O)[C@H](C)[C@@H](O[C@H]2O[C@H](C)C[C@H](N(C)C)[C@@H]2O)[C@](C)(OC)C[C@@H](C)C(=O)[C@H](C)[C@H]2N(CCCCn3cnc(-c4cccnc4)c3)C(=O)O[C@]12C
inactive: max response [1] -0.424% | max response [2] 2.84% | max response [3] -10.2% | Potency [4] | Potency [5] | Potency [6] | Potency [7] | Potency [17] | Potency [8]

NS(=O)(=O)c1ccc(NC2=CC(=O)c3ccccc3C2=O)cc1
active: Potency [17] 2640 nM
inactive: outcome [1] | max response [2] 7.69% | max response [3] -17.3% | outcome [15] | Potency [5]

CCC(=O)O[C@]1(C(=O)CO)CC[C@H]2[C@@H]3CCC4=CC(=O)CC[C@]4(C)[C@@H]3CC[C@@]21C
inactive: max response [1] -31% | max response [2] 0.702% | Potency [4] | Potency [5] | Potency [6] | Potency [7] | outcome [16] | Potency [17] | Potency [8]

CC(C)(C(=O)NCC(F)(F)C(F)(F)F)C(=O)N[C@@H]1C(=O)Nc2ccccc2-c2ccccc21
inactive: max response [1] -2.21% | outcome [2] | outcome [3] | Potency [4] | Potency [5] | outcome [16]

COc1ccc2c(Oc3ccc(NC(=O)c4c(C)n(CC(C)(C)O)n(-c5ccccc5)c4=O)cc3F)ccnc2c1
inactive: max response [1] 2.66% and -22.8% | max response [2] -19.2% | Potency [4] | Potency [5] | Potency [6] | Potency [7] | Potency [8] | Potency [9] | Potency [10] | Potency [11] | Potency [12] | Potency [13] | Potency [14]
active: Potency [3] 8.33 µM and 10.3 µM

COc1cc(O)c2c(c1)C(=O)c1cc(C)cc(O)c1C2=O
inactive: max response [1] -5.67% | max response [2] -1.03% | outcome [3] | Potency [4] | Potency [5] | Potency [6] | Potency [7] | outcome [16] inactive [at 17.4 µM] | Potency [17] | Potency [8]

O=C1NC(=O)C(=Cc2ccc(-c3ccc(F)cc3)o2)S1
inactive: max response [1] -17.4% | max response [2] -5.29% | max response [3] -13.2% | Potency [4] | Potency [6] | Potency [7] | Potency [17] | Potency [8]

O=c1cc(-c2ccc(O)cc2)oc2cc(O)cc(O)c12
inactive: max response [1] -20% | max response [2] 3.99% | max response [3] -14.4% | Potency [4] | Potency [5]
active: Potency [6] 2350 nM | Potency [7] 1660 nM | Potency [8] 2090 nM
